One compound from PubChem BioAssay (EPA / NIEHS) can be followed below.

In general, AC50 refers to the concentration at which the activity in the assay is half-maximal.

Results filed as inconclusive are left out. Active and inactive are the calls of the source. The calls were made as follows, unless noted: active = hit-call score of the fitted dose curve at least 0.9, where 1 is the maximum; inactive = score below 0.9.

Assay [1] can be described thus: CCTE_Shafer_MEA_dev_burst_duration_mean: CCTE's Neural Network Formation Assay for Mean Burst Duration, Shafer Lab (AID 2284045).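 Also: curve fitted for loss meaning shorter burst duration than DMSO.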 In outline:
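Network-formation assay in primary rat cortical neurons; treatment spans twelve days of development. Mean burst duration per well is integrated by trapezoidal AUC and fitted in the loss-of-signal direction against DMSO baseline.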

The nature of assay [2]: CCTE_Shafer_MEA_dev_interburst_interval_mean: CCTE's Neural Network Formation Assay for Mean Interburst Interval, Shafer Lab (AID 2284046).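 Also: curve fitted for decrease in interburst interval relative to DMSO.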 The essentials: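 Developing rat cortical networks on 48-well MEAs receive compound from the day of plating. Burst intervals from each active electrode are averaged per well, and AUC over the recording days is fitted in the negative direction against DMSO.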

Assay [3] in a line: CCTE_Shafer_MEA_dev_inter_network_spike_interval_mean: CCTE's Neural Network Formation Assay for Mean Inter-network Spike Interval, Shafer Lab (AID 2284047).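 Also: potency for a decrease in mean inter-network spike interval below DMSO.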 The essentials: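 Rat cortical cultures, 1.5 x 10^5 cells/well on 48-well MEA plates; continuous exposure days 0–12, medium and compound refreshed DIV 5, 9. Mean time between consecutive network-spike peaks; AUC across DIV 5/7/9/12; DMSO baseline, negative fitting direction.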

A short description of assay [4]: CCTE_Shafer_MEA_dev_network_spike_number: CCTE's Neural Network Formation Assay for Number of Network Spikes, Shafer Lab (AID 2284048).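 Also: synchronized bursts across electrodes counted on days 5 7 9 12 and integrated as AUC; fit as a loss of signal meaning fewer network spikes than DMSO.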 In outline: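 Extracellular recordings from 16-electrode wells track network formation in rat cortical cultures under continuous treatment from plating. The endpoint is network spike number, expressed as AUC across DIV 5–12 relative to DMSO vehicle.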

Assay [5] is described as follows: CCTE_Shafer_MEA_dev_network_spike_peak: CCTE's Neural Network Formation Assay for Mean Number of Electrodes in Network Spike, Shafer Lab (AID 2284049).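 Also: fitted for loss of signal meaning fewer electrodes in network spikes than DMSO.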 In outline: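 Continuous 12-day exposure of rat cortical cultures, starting at plating, on MEA plates. Endpoint: electrodes participating in network-spike peaks, AUC across DIV 5–12, DMSO as negative control.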
A short description of assay [6]: CCTE_Shafer_MEA_dev_spike_duration_mean: CCTE's Neural Network Formation Assay for Mean Spike Duration, Shafer Lab (AID 2284051).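 Also: mean network spike duration pooled as area under curve over DIV 5 to 12 recordings; potency for a decrease in mean network spike duration versus DMSO.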 The essentials:
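Readout is the average length of network spikes, clustered firing across electrodes, summed over DIV 5, 7, 9 and 12 as area under the curve. Neurons from rat cortex developed networks on MEA plates under continuous 12-day exposure.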

Assay [7] can be described thus: CCTE_Shafer_MEA_dev_network_spike_duration_std: CCTE's Neural Network Formation Assay for Standard Deviation of Network Spike Duration, Shafer Lab (AID 2284052).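 Also: area under curve of spike duration SD across recording days 5 to 12; hits are decreases in network spike duration SD versus DMSO vehicle.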 In outline:
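Read-out is the trapezoidal area-under-the-curve across recordings made on days 5, 7, 9 and 12, fitted in the negative direction against DMSO baseline. Neurons were primary rat cortical cells treated from day 0, with treatment renewed at each feed.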

Assay [8] is described as follows: CCTE_Shafer_MEA_dev_per_network_spike_spike_number_mean: CCTE's Neural Network Formation Assay for Mean Number of Spikes in a Network Spike, Shafer Lab (AID 2284053). The essentials: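 Continuous twelve-day exposure of developing rat cortical networks grown over 16 microelectrodes per well; spontaneous firing is captured at four time points, and the per-network-spike spike number is integrated over development by trapezoidal AUC.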

A short description of assay [9]: CCTE_Shafer_MEA_dev_per_network_spike_spike_percent: CCTE's Neural Network Formation Assay for Percent of Spikes in a Network Spike, Shafer Lab (AID 2284054). In outline:
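Developing networks of rat cortical neurons are dosed at day 0 and recorded extracellularly four times up to day 12. The endpoint is the area under the curve of percent spikes in network spikes, fitted in the negative direction relative to DMSO.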

The nature of assay [10]: UKN5_HCS_SBAD2_cell_viability: Viability Assessment in the University of Konstanz (UKN) Leist Lab Neurite Outgrowth Assay in human iPSC-derived immature Dorsal Root Ganglia Neurons (UKN5) (AID 2284056). In outline: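 iPSC-derived immature peripheral neurons (SBAD2) seeded on Matrigel with CHIR99021, SU5402 and DAPT, dosed 1 h later for 24 h. Viability from Hoechst H-33342 and calcein-AM live staining, high-content imaging; bidirectional fit versus DMSO.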

Assay [11] is described as follows: CCTE_Shafer_MEA_dev_LDH: CCTE's Lactate Dehydrogenase Assay for Cytotoxicity in the Neural Network Formation Assay, Shafer Lab (AID 2284068; active = hit-call score of the fitted dose curve at least 0.9, where 1 is the maximum;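 also: exposure for twelve days from plating with re-dosing on DIV 5 and 9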). The essentials:
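Cytotoxicity companion to network-formation recordings: rat cortical neurons received compound over 12 days of development, re-dosed at DIV 5 and 9 feeds. Viability was inferred from LDH enzyme activity relative to DMSO.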

The nature of assay [12]: CCTE_Shafer_MEA_acute_AB: CCTE's Alamar Blue Assay for Cytotoxicity in the Neural Acute Assay, Shafer Lab (AID 2284069; active = hit-call score of the fitted dose curve at least 0.9, where 1 is the maximum;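 also: active compounds lower the viability signal compared with DMSO wells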). In outline: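 Metabolic activity in chemically exposed rat cortical neurons (MEA cultures, day 13/15 post-plating) measured via CellTiter Blue resazurin reduction, 544/590 nm fluorescence; fitted relative to DMSO, with signal loss indicating reduced viability.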
(In general: Alamar Blue is a resazurin reagent that responds to reducing activity.)

A short description of assay [13]: UKN5_HCS_SBAD2_neurite_outgrowth: University of Konstanz (UKN) Leist Lab Neurite Outgrowth Assay in human iPSC-derived immature Dorsal Root Ganglia Neurons (UKN5) (AID 2284070). The note with it: actives raise or lower the signal. In outline: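 Neurite area from calcein-AM high-content images after 24 h exposure (staining included), with H-33342 for viability, fitted both directions against DMSO. Cells: thawed immature SBAD2 peripheral neurons, 100.000 cells/cm2, with CHIR99021, SU5402, DAPT; dosing 1 h after seeding.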

A short description of assay [14]: CCTE_Shafer_MEA_dev_AB: CCTE's Alamar Blue Assay for Cytotoxicity in the Neural Network Formation Assay, Shafer Lab (AID 2284083; active = hit-call score of the fitted dose curve at least 0.9, where 1 is the maximum;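 also: twelve days of exposure from plating with re-dosing on DIV 5 and 9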). In outline: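 Fluorescent resazurin reduction serves as the viability read-out, with DMSO as negative control and baseline. Cells were primary rat cortical neurons grown on MEA plates and dosed from day 0 to day 12, treatment renewed on DIV 5 and 9.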

Assay [15] can be described thus: CCTE_Shafer_MEA_acute_LDH: CCTE's Lactate Dehydrogenase Assay for Cytotoxicity in the Neural Acute Assay, Shafer Lab (AID 2284086; active = hit-call score of the fitted dose curve at least 0.9, where 1 is the maximum;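 also: active means LDH release rises above DMSO vehicle level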). In outline: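 LDH released during 40 min compound exposure of primary rat cortical cultures, quantified by absorbance at 490 nm in collected medium. Fitting direction positive versus DMSO vehicle.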
A short description of assay [16]: CCTE_Shafer_MEA_dev_mutual_information_norm: CCTE's Neural Network Formation Assay for Mutual Information Normalization, Shafer Lab (AID 2284091).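 Also: mutual information between electrodes summarised as area under curve across four recording days; potency is for a decrease in mutual information relative to DMSO.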 The essentials: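 Exposure of primary rat cortical neurons began at plating and ran to DIV 12, with full media and treatment renewal after DIV 5 and 9 recordings. Mutual information AUC (DIV 5–12) was analysed for loss versus DMSO.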

Assay [17] in a line: CCTE_Shafer_MEA_dev_correlation_coefficient_mean: CCTE's Neural Network Formation Assay for Mean Correlation Coefficient, Shafer Lab (AID 2284093).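 Also: well mean pairwise spike train correlation integrated as AUC over recording days 5 to 12; potency fitted for loss of correlation relative to DMSO vehicle wells.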 In outline: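 Read-out: well-mean correlation coefficient of spike trains between electrode pairs, collapsed over four recording days as trapezoidal area-under-the-curve. Developing rat cortical neuron networks grown on MEAs received test chemical continuously from plating.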

Assay [18] can be described thus: UKN2_HCS_IMR90_neural_migration: University of Konstanz (UKN) Leist Lab Neural Crest Cell Migration Assay in human induced IMR90 Pluripotent Stem Cells (UKN2) (AID 2284204). The note with it: actives raise or lower the signal. In outline:
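Using a 96-well stopper format with PLO/laminin/fibronectin coating, neural crest cells from iPSC migrate in cytokine-supplemented N2-S medium; after 24 h, chemicals are applied for a further 24 h, then cells are imaged after dye staining.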

The nature of assay [19]: UKN4_HCS_LUHMES_neurite_outgrowth: University of Konstanz (UKN) Leist Lab Neurite Outgrowth Assay in human LUHMES cells (UKN4) (AID 2284206). The settings on record: actives raise or lower the signal. In outline: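 After 24 h compound treatment beginning shortly after replating of 2-day-differentiated LUHMES cells, calcein-AM and H-33342 live staining allowed high-content imaging of neurite area and viability. Fitted bidirectionally against DMSO.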

The nature of assay [20]: IUF_NPC1b_proliferation_BrdU_72hr: Leibniz Research Institute for Environmental Medicine (IUF) 72-hour Neural Progenitor Cell Bromodeoxyuridine (BrdU) Proliferation Assay (NPC1b) (AID 2284207). The essentials:
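Neural progenitor spheres of human fetal origin are treated for three days; BrdU added for the last 16 h is quantified by luminescence ELISA, with DMSO as baseline and EGF/FGF omission as positive control.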

A short description of assay [21]: IUF_NPC1a_proliferation_area_72hr: Leibniz Research Institute for Environmental Medicine (IUF) 72-hour Neural Progenitor Cell Proliferation Area Assay (NPC1a) (AID 2284208). In outline: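 Spheres of 0.3 mm are plated singly in growth-factor medium and exposed from day 0. After three days at 37C and 5% CO2, sphere area is measured by phase contrast imaging, with activity referenced to DMSO.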

Assay [22] in a line: IUF_NPC1_viability_72hr: Viability Assessment at 72 hours in the Leibniz Research Institute for Environmental Medicine (IUF) Neural Progenitor Cell Proliferation Assay (NPC1) (AID 2284209). In outline:
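Viability was measured by resazurin-to-resorufin fluorescence (alamar blue) after 72 h of continuous exposure without compound renewal. Each well held one hNPC sphere (gestational week 16-19 fetal cortex, 0.25-0.35 mm) cultured in EGF/FGF proliferation medium at 37C and pH 7.2-7.6.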

Assay [23] is described as follows: CCTE_Mundy_HCI_Cortical_Synap_Neur_Matur_BPCount: CCTE's Synaptogenesis and Neurite Maturation Assay in rat cortical cells for Branch Point Count, Mundy Lab (AID 2284211). The essentials:
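HCI read-out of branch points from MAP2/synaptophysin/Hoechst immunofluorescence; rat cortical cultures, AraC DIV 5, dosing DIV 7, fixed DIV 12; fit in positive direction vs DMSO baseline.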

In the case of `[Cd+2].[Cl-].[Cl-]`, the AC50 in assay [1] is 0.387 µM (active); in [2] it was 0.46 µM (active); in assay [3], 0.014 µM (active); in assay [4] it was 0.299 µM (active); in [5], 0.208 µM (active); in assay [6], 0.119 µM (active). In addition, the AC50 in assay [7] is 0.0239 µM (active); in assay [8], 0.26 µM (active); in assay [9], 0.585 µM (active); in assay [10] it was 50 µM (active); in assay [11] it was 1.51 µM (active); in [13], 50 µM (active). Also, the AC50 is 1.21 µM (active) in assay [14]; 0.178 µM (active) in [16]; 0.609 µM (active) in [17]; 0.88 µM (active) in assay [18]; 6.25 µM (active) in [19]; 6.45 µM (active) in [20]. For the same compound, the AC50 in [23] was 1.38 µM (active). For the same compound, the result in assay [12], in assay [15], in [21] and in assay [22] was inactive.
